The results in this text go back to PubChem BioAssay.

The structures appear in SMILES notation. Values without a mark were called inactive. The source made the active and inactive calls.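 Rule for the calls, unless noted: active = mean inhibition over 43.08%, the solvent-only control mean plus 3 SD; inactive = the rest.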

Experiment [1] deals with Nuclear receptor coactivator 3 (Homo sapiens) (UniProt Q9Y6Q9). Nature of the experiment: NCOA3 GAL4-fusion reporter inhibition – cell-based, luminescence, quadruplicate, confirmation (AID 588792).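 Note: 0% = DMSO treated cells and 100% = gossypol at 36 µM.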 The settings on record: HEK293 GAL4-SRC3 luciferase reporter, at 3.6 µM, hits give high values.
Sequence of Nuclear receptor coactivator 3 (Homo sapiens) (Q9Y6Q9 whole entry, looked up, the tested form may be a part): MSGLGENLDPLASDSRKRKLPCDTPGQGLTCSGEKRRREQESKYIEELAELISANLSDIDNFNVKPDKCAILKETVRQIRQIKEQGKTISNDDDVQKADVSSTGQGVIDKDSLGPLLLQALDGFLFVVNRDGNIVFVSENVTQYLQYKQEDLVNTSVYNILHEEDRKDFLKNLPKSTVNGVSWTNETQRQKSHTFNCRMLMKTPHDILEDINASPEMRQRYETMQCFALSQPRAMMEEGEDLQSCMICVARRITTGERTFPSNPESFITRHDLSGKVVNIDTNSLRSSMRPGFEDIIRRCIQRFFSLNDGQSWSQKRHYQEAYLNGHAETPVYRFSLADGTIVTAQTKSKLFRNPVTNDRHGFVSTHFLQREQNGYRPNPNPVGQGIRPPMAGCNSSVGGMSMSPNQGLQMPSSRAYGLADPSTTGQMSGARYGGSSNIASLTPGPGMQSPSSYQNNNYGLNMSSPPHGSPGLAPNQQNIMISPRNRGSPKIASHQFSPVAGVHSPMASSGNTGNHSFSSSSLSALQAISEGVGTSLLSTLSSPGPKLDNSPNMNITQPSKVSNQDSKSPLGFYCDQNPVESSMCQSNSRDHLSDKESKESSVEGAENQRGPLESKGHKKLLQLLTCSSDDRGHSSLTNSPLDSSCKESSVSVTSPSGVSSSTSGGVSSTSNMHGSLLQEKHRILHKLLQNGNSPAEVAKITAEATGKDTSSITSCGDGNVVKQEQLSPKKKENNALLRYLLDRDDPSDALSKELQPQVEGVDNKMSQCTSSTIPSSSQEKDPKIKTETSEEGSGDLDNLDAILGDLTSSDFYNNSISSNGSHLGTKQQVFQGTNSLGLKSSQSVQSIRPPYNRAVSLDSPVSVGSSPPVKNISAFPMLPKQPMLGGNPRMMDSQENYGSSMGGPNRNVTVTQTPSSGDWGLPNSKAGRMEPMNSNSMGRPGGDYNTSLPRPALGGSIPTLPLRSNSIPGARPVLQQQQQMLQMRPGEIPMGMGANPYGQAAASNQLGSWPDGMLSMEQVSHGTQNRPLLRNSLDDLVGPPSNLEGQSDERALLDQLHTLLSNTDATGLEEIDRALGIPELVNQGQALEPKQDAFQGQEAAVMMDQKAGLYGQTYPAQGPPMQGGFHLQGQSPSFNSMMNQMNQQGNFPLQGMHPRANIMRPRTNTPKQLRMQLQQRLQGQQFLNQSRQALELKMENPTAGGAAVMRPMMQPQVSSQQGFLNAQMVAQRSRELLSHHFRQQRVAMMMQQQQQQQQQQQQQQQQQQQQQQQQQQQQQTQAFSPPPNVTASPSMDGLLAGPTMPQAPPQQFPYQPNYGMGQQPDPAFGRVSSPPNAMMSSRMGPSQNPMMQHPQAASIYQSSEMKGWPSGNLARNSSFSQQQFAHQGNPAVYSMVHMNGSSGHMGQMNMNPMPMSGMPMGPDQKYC
In experiment [2] the test system is transactivating tegument protein VP16 (Human herpesvirus 1), Gal4-VP16 luciferase reporter. The experiment can be described thus: repression of VP16-driven luciferase reporter – cell-based, luminescence, high throughput, counter-screen for SRC3 inhibitor project (AID 588794; in the data active = inhibition above about 30%). The settings on record: mammalian cells, at 3.6 µM, hits give high values.

With `CCOCc1c(C(=O)NC2=Nc3ccccc3NC(CC)=C2C(=O)OCC)oc2ccccc12`, the inhibition in experiment [1] is 1.38%; in experiment [2], -11.3%.
On the same counts, the results for `O=C(NNC(=O)c1cccnc1SCc1cccc([N+](=O)[O-])c1)c1ccccn1` are 34.4% and 30.1% (active).
On the same counts, the results for `CCOC(=O)CN(C(=O)COc1nc(C)cc(C)c1C#N)c1ccc(Cl)cc1` are 4.25% and 1.1%.
For `COc1cc(NC(=O)C2CCN(S(=O)(=O)c3ccc(N4CCCC4=O)cc3)CC2)cc(OC)c1`, the inhibition in experiment [1] was 7.83%; in experiment [2], 5.99%.
On the same counts, the results for `O=C(CN1CC(c2ccccc2)CC1=O)N/N=C/c1cc(Br)ccc1O` (centres undefined) are 15.1% and 10.9%.
In the case of `O=C(C1=C(O)C(=O)N(CCN2CCOCC2)C1c1cccc([N+](=O)[O-])c1)c1cccs1` (centres undefined), the results for the inhibition in experiment [1] and in experiment [2] were -8.15% and -1.72%, respectively.
On the same counts, the results for `COn1c(C)c(C(C)=O)c2c3nonc3ccc21` are 22.5% and 33.5% (active).
For `Cc1cc(C(C)(C)C)cc(C)c1Cn1c2[n+](c3ccc(C(F)(F)F)cc31)CCCCC2`, the values for the inhibition in experiment [1] and in experiment [2] were 11% and 21.3%, respectively.
As to `CS(=O)(=O)c1ccc(Sc2nc3ccccc3s2)c([N+](=O)[O-])c1`, the inhibition in experiment [1] is 45.8% (active); in experiment [2], 19.5%.
In the case of `O=C(Nc1ccc(S(=O)(=O)Nc2ccc(F)cc2)cc1)c1ccc(CN2CCOCC2)cc1`, the figures for the inhibition in experiment [1] and in experiment [2] were 7.38% and 38.6% (active), respectively.
`S=C(Nc1cccc2ccccc12)NN1CCCCCC1`: the inhibition in experiment [1] was 43.8% (active); in experiment [2], 33% (active).
With `Cc1cc(C)nc(/N=C(\N)Nc2ccccc2-c2ccccc2)n1`, the inhibition in experiment [1] is -12%; in experiment [2] it was 13.4%.
